The text below walks through data of PubChem BioAssay (NCI).

Some test systems named below: T-47D breast; BT-549 breast; MDA-MB-435 melanoma; SW-620 colon; MCF7 breast; HCT-116 colon; HCC-2998 colon; KM12 colon.
Common to all, as to test: NCI-60 one-dose screen, 48 h (100 = growth as untreated, 0 = no growth, -100 = all killed)
What all share (conditions): 10 µM unless noted

SMILES strings stand for the structures. Compounds without any hit were thinned out: in the full panel of roughly 83,000, 20% have a hit.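 Single-dose data. Exposure time 48 hours. Values below 10 considered active.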 Values without a mark were called inactive. Active and inactive are the calls of the source.

With `CCCCOc1ncnc2nc[nH]c12`, the growth with T-47D breast is 107%; in the assay with BT-549 breast it was 97.6%; with MDA-MB-435 melanoma it was 111%; with SW-620 colon, 108%; with MCF7 breast it was 96.9%; in the assay with HCT-116 colon, 101%. Besides, the growth in the assay on HCC-2998 colon is 111%.

For `COc1ccc2c(c1)N(CCO)C1=C(C(=O)OC1)C2c1cccc(Br)c1` (stereo not drawn), the growth with T-47D breast is 72%; in the assay on BT-549 breast, 15.9%; in the assay on MDA-MB-435 melanoma, -51% (active); with SW-620 colon it was 22.5%; with MCF7 breast, 16.1%; in the assay on HCT-116 colon, 3.89% (active).

For the compound `COc1cc(/C=C2\C(=O)Nc3ccc(N(C)C)cc32)cc(OC)c1OC`, the growth with T-47D breast is 34.3%; with BT-549 breast, 6.82% (active); with MDA-MB-435 melanoma, -37.7% (active); in the assay with SW-620 colon, 8.08% (active); in the assay on MCF7 breast, 12%; with HCT-116 colon, 13.7%. The growth in the assay with HCC-2998 colon is 49.1%.

`N#Cc1c(N)c(C(=O)c2ccc3c(c2)OCCO3)n2c1CCCC2`: the growth with T-47D breast was 29.2%; in the assay with BT-549 breast, 52.9%; in the assay with MDA-MB-435 melanoma it was -48.8% (active); in the assay with SW-620 colon, 19.3%; in the assay with MCF7 breast, 18.1%; in the assay with HCT-116 colon, 18.6%. For the same compound, the figures for the growth in the assay on HCC-2998 colon and in the assay on KM12 colon were 59.6% and 24.1%, respectively.

For `CCOC(=O)c1c(NC(=O)c2ccccc2)sc2c(O)c(CN(CC)CC)ccc12`, the growth was 44.9% in the assay on T-47D breast; 0.881% (active) with BT-549 breast; -55.4% (active) with MDA-MB-435 melanoma; 19.6% in the assay on SW-620 colon; 8.33% (active) with MCF7 breast; 7.59% (active) in the assay with HCT-116 colon. Further, the growth in the assay on HCC-2998 colon was 11.6%; in the assay on KM12 colon, 2.35% (active).

For `COc1cc2nccc(Oc3ccc(NC(=O)C4(C(=O)Nc5c(F)cc(F)cc5F)CC4)cc3)c2cc1Oc1ccc(N)cn1`, the growth is 29% in the assay with T-47D breast; 74.2% in the assay on BT-549 breast; 3.8% (active) in the assay with MDA-MB-435 melanoma; 40.3% with SW-620 colon; 31.7% in the assay with MCF7 breast; 56.6% in the assay with HCT-116 colon. Moreover, in the assay on HCC-2998 colon, the growth is 81.5%.

For `O=C(CCc1nc2sc3c(c2c(=O)[nH]1)CCC3)NCc1cn(-c2ccccc2)nc1-c1ccccc1`, the growth with T-47D breast is -0.261% (active); with BT-549 breast, 95.6%; with MDA-MB-435 melanoma it was 76.1%; with SW-620 colon, 28.7%; with MCF7 breast, 34.1%; in the assay with HCT-116 colon, -27.1% (active). Besides, the growth with HCC-2998 colon was 87.5%.

With `Nc1nc2c(c3ncccc13)C(c1ccccc1)Cc1ncccc1-2` (stereo not drawn), the growth with T-47D breast is 71.1%; in the assay on BT-549 breast it was 72.9%; with MDA-MB-435 melanoma, -0.757% (active); in the assay on SW-620 colon, 52.9%; in the assay on MCF7 breast it was 45.6%; with HCT-116 colon it was 63.2%. Besides, in the assay with HCC-2998 colon, the growth is 81.7%.

As to `COc1cc2cc(C(=O)Nc3ccccc3)c(N)nc2cc1OC`, the growth with T-47D breast is -28% (active); in the assay on BT-549 breast it was 69.9%; in the assay with MDA-MB-435 melanoma it was -84.2% (active); in the assay with SW-620 colon, -68% (active); in the assay on MCF7 breast, -88.4% (active); with HCT-116 colon, -80.2% (active). Besides, the growth with HCC-2998 colon is -83.4% (active).

Take `CO[C@@]12[C@@H]3NC3CN1C1=C(C(=O)C(N)=C(C)C1=O)[C@@H]2COC(N)=O` (stereo partly drawn): the growth in the assay with T-47D breast is 40.8%; in the assay on BT-549 breast, 28.6%; in the assay with MDA-MB-435 melanoma it was 34.9%; in the assay with SW-620 colon, 10.4%; in the assay on MCF7 breast it was 6.55% (active); in the assay with HCT-116 colon, 6.78% (active). Besides, the growth in the assay on HCC-2998 colon is -44.8% (active).

Regarding `CCN(CC)CCCC(C)Nc1cnc(C(=O)Nc2ccc(Cl)c3cccnc23)cn1` (stereo not drawn), the growth was -49.3% (active) in the assay with T-47D breast; 80.1% in the assay on BT-549 breast; -57.8% (active) with MDA-MB-435 melanoma; 0.619% (active) in the assay on SW-620 colon; -2.14% (active) in the assay on MCF7 breast; -52.4% (active) in the assay with HCT-116 colon. Besides, the growth with HCC-2998 colon was 32.6%.

Regarding `COc1cc(C2CC(c3ccc(Cl)cc3)=NN2C=O)ccc1OS(=O)(=O)c1ccc(C)cc1` (stereo not drawn), the growth with T-47D breast was 77%; in the assay with BT-549 breast, 83.2%; in the assay on MDA-MB-435 melanoma it was 90.2%; in the assay on SW-620 colon, 87.2%; in the assay with MCF7 breast, 78.9%; in the assay on HCT-116 colon it was 81.1%. Also, the growth in the assay with HCC-2998 colon is 104%.

With `COc1ccc(C(=O)c2cc(C)c(OC)c(C)c2)cc1OC(=O)CCl`, the growth in the assay on T-47D breast is 62.7%; with BT-549 breast, 15.2%; in the assay on MDA-MB-435 melanoma, -23.5% (active); in the assay with SW-620 colon, 26.5%; in the assay on MCF7 breast, 19.2%; in the assay on HCT-116 colon, 6.62% (active). Moreover, the growth in the assay with HCC-2998 colon is 27%.

Turning to `Brc1ccccc1Cn1c(-c2cncs2)nc2ccccc21`, the growth with T-47D breast was 72.2%; with BT-549 breast it was 85.4%; with MDA-MB-435 melanoma, 110%; in the assay with SW-620 colon it was 88.4%; in the assay on MCF7 breast, 98.9%; in the assay on HCT-116 colon, 73.3%. Also, the growth in the assay with HCC-2998 colon was 92%; with KM12 colon it was 76.7%.

As for `CN1CCN(Cc2ccc(NC(=O)c3ccc(C#N)c(C#Cc4cnc(N)c5ncccc45)c3)cc2C(F)(F)F)CC1`, the growth in the assay with T-47D breast was 112%; with BT-549 breast, 103%; in the assay on MDA-MB-435 melanoma, 56%; in the assay with SW-620 colon it was 23.4%; with MCF7 breast it was 16.3%; in the assay on HCT-116 colon, -10.5% (active). The growth is 112% in the assay with HCC-2998 colon and 13.5% with KM12 colon.

Turning to `CC1(C)CC[C@]2(C(=O)N3CCNCC3)CC[C@]3(C)C(=CC[C@@H]4[C@@]5(C)CCC(=O)C(C)(C)[C@@H]5CC[C@]43C)[C@@H]2C1`, the growth in the assay on T-47D breast is 102%; with BT-549 breast, 106%; with MDA-MB-435 melanoma it was 105%; with SW-620 colon, 106%; in the assay on MCF7 breast, 98.6%; in the assay with HCT-116 colon, 101%. For the same compound, the results for the growth in the assay on HCC-2998 colon and in the assay with KM12 colon were 106% and 111%, respectively.

For the compound `Cc1nc2ccc(Nc3nc(N4CCOCC4)nc(N4CCN(C)CC4)n3)cc2n1Cc1ccccc1`, the growth in the assay with T-47D breast is 91.9%; in the assay on BT-549 breast, 66.1%; in the assay on MDA-MB-435 melanoma, 91%; with SW-620 colon, 96.9%; with MCF7 breast it was 82.6%; in the assay on HCT-116 colon, 71.3%. In addition, the growth in the assay on HCC-2998 colon is 96.3%.
